From PubChem BioAssay AID720697 (Broad Institute, 2013)
Entries with a potency or affinity are not part of this list. Inconclusive results are not listed. Values without a mark were called inactive.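 The calls were made as follows: active = signal loss with fitted half-maximal concentration at or below twice the top valid tested dose in every test run; inconclusive = runs disagree, flat 30 to 70% signal loss, or poor fit; inactive = all runs flat, opposite direction, or potency beyond limit.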

Experiment: HEK293T cytotoxicity, dose response, cytotoxicity control for miR-122 modulator project, cell-based, inhibitor set, cherry-pick, set 2 (AID 720697);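 also: 0% = median of neutral control wells and -100% = MG132 positive control wells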
Conditions: HEK293T viability, CellTiter-Glo luminescence, 48 h; series mostly up to 26 µM; activity change, negative = cytotoxicity: at the top concentration

| SMILES | activity change, negative = cytotoxicity [%] |
| --- | --- |
| Cc1cnc(NC(=O)c2cc3c(C)nn(-c4ccccc4)c3s2)s1 | 54.1 |
| COc1ccc(NC(=O)Cn2nnc(C(=O)NCc3ccccc3OC)c2N)cc1Cl | 45.7 |
| C[C@@H]1CN([C@H](C)CO)S(=O)(=O)c2ccc(-c3ccccc3)cc2O[C@@H]1CN(C)C(=O)c1ccc2c(c1)OCO2 | 33.4 |
| CCCNC(=O)Nc1ccc2c(c1)C(=O)N(C)[C@H]1CC[C@@H](CC(=O)NCC3CCCCC3)O[C@@H]1CO2 | 59.2 |
| CCCNC(=O)C[C@@H]1CC[C@H]2[C@@H](COc3ccc(NC(=O)c4ccc(C(F)(F)F)cc4)cc3C(=O)N2C)O1 | 36.1 |
